Test results as given in PubChem BioAssay (NCATS).
Results filed as inconclusive are left out. Unmarked numbers belong to inactive results. Active and inactive are the calls of the source. Calls follow the shape of the dose curve; as a rule, active = well fitted inhibition curve with a large enough effect; inconclusive = small, poorly fitted or top-dose-only effect; inactive = flat fitted curve, though single readings scatter.

These compounds were tested on CP201 (assay: qHTS profiling for inhibitors of Plasmodium falciparum proliferation (AID 504749; also: nearly all actives have a fitted effect of over 60% in size;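 as to activity, negative = inhibition: 0% = DMSO vehicle and full inhibition = artemisinin control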)). Settings: P. falciparum in erythrocytes, SYBR Green DNA, 72 h; series mostly up to 28.7 µM; activity, negative = inhibition: at the top concentration.
Procedure, shortened: (§1)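 In a 72 h erythrocytic culture (37 C, humidified, 5% CO2) at 2.5% hematocrit and 0.3% starting parasitemia, compounds were tested; SYBR Green I in detergent lysis buffer stained parasite DNA overnight.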
Potency is read from the fitted curve at half-maximal effect.

SMILES | activity, negative = inhibition | Potency
CN1CCN(C2Cc3ccccc3Sc3ccc(Cl)cc32)CC1 (stereo unspecified) | -14.3% | 
Cc1cc2c(cc1S(N)(=O)=O)S(=O)(=O)CCC2 | -12.5% [at 12.8 µM] | 
CCOc1nc2cccc(C(=O)O)c2n1Cc1ccc(-c2ccccc2-c2nn[nH]n2)cc1 | -7.61% | 
NC1CCN(c2cccc(Cl)n2)CC1 | -6.01% | 
CCOC(CN1CCN(CC(C)C(=O)c2ccccc2)CC1)c1ccccc1 (stereo unspecified) | -6.65% | 
CSc1ccc2c(c1)N(CCC1CCCCN1C)c1ccccc1S2 (stereo unspecified) | -11.1% | 
C[C@]12C[C@H](O)[C@H]3[C@@H](CCC4=CC(=O)CC[C@@]43C)[C@@H]1CC[C@@H]2C(=O)CO | 0.418% | 
CSc1ccc2c(c1)C(N1CCN(C)CC1)Cc1ccccc1S2 (stereo unspecified) | -6.2% | 
CCCc1c(OCCCCc2nn[nH]n2)ccc(C(C)=O)c1O | -8.55% | 
CCCCN1CCCC[C@H]1C(=O)Nc1c(C)cccc1C | -18.7% | 
COc1ccc2[nH]c(S(=O)Cc3ncc(C)c(OC)c3C)nc2n1 (stereo unspecified) | -5.74% | 
CN1CCCCC1CCN1c2ccccc2Sc2ccc(S(C)=O)cc21 (stereo unspecified) | -14.7% | 
Nc1ccc(S(=O)(=O)Nc2ccc(Cl)nn2)cc1 | -2.54% [at 12.8 µM] | 
c1ccc(CN(CC2=NCCN2)c2ccccc2)cc1 | -20.5% | 
CC(CN1c2ccccc2Sc2ccccc21)N(C)C (stereo unspecified) | 6.35% | 
O=C1NS(=O)(=O)c2ccccc21 | -3.54% | 
CNCCC(Oc1ccc(C(F)(F)F)cc1)c1ccccc1 (stereo unspecified) | -19.3% | 
Cc1ccc2nc(N)[nH]c(=O)c2c1Sc1ccncc1 | -8.86% | 
CN(C)CCCN1c2ccccc2Sc2ccc(Cl)cc21 | -17.1% | 
Cc1cc(N)c2ccccc2[n+]1CCCCCCCCCC[n+]1c(C)cc(N)c2ccccc21 |  | 0.642 µM (active)
[Cl][In]([Cl])[Cl] | -7.83% | 
CCCCOc1cc(C(=O)OCCN(CC)CC)ccc1N | -1.06% [at 12.8 µM] | 
CN(C)CCN(Cc1ccccc1)c1ccccn1 | -8.18% | 
CNCCCC1c2ccccc2C=Cc2ccccc21 | -19.3% [at 12.8 µM] | 

These compounds were tested on CP203 in the same assay as above. Settings: P. falciparum in erythrocytes, SYBR Green DNA, 72 h; series mostly up to 28.7 µM; activity, negative = inhibition: at the top concentration.
Procedure, shortened: as §1

SMILES | Potency | activity, negative = inhibition [%]
CC(C)(C)C(=O)C(Oc1ccc(Cl)cc1)n1ccnc1 (stereo unspecified) | 13.5 µM (active) | 
CCN(CC)CCNC(C(=O)OCCC(C)C)c1ccccc1 (stereo unspecified) | 9.53 µM (active) | 
CCCc1c(OCCCCc2nn[nH]n2)ccc(C(C)=O)c1O |  | -8.83
COc1ccc2[nH]c(S(=O)Cc3ncc(C)c(OC)c3C)nc2n1 (stereo unspecified) |  | -18.5
[Cl][In]([Cl])[Cl] |  | -9.49

Each compound was assayed on CP211 in the same assay as above. Settings: P. falciparum in erythrocytes, SYBR Green DNA, 72 h; series mostly up to 28.7 µM; activity, negative = inhibition: at the top concentration.
Procedure, shortened: as §1

SMILES | activity, negative = inhibition | Potency
CN1CCN(C2Cc3ccccc3Sc3ccc(Cl)cc32)CC1 (stereo unspecified) | -14.5% | 
Cc1cc2c(cc1S(N)(=O)=O)S(=O)(=O)CCC2 | 0.0274% [at 12.8 µM] | 
CCOc1nc2cccc(C(=O)O)c2n1Cc1ccc(-c2ccccc2-c2nn[nH]n2)cc1 | -0.746% | 
NC1CCN(c2cccc(Cl)n2)CC1 | -6.41% | 
CCOC(CN1CCN(CC(C)C(=O)c2ccccc2)CC1)c1ccccc1 (stereo unspecified) | -18% | 
CSc1ccc2c(c1)N(CCC1CCCCN1C)c1ccccc1S2 (stereo unspecified) | -20.8% | 
C[C@]12C[C@H](O)[C@H]3[C@@H](CCC4=CC(=O)CC[C@@]43C)[C@@H]1CC[C@@H]2C(=O)CO | 5.3% | 
CCN(CC)CCNC(C(=O)OCCC(C)C)c1ccccc1 (stereo unspecified) | -23.1% | 
CCCc1c(OCCCCc2nn[nH]n2)ccc(C(C)=O)c1O | -6.21% | 
CCCCN1CCCC[C@H]1C(=O)Nc1c(C)cccc1C | -1.5% | 
COc1ccc2[nH]c(S(=O)Cc3ncc(C)c(OC)c3C)nc2n1 (stereo unspecified) | -10.1% | 
Nc1ccc(S(=O)(=O)Nc2ccc(Cl)nn2)cc1 | 1.67% [at 12.8 µM] | 
c1ccc(CN(CC2=NCCN2)c2ccccc2)cc1 | -9.72% | 
CC(CN1c2ccccc2Sc2ccccc21)N(C)C (stereo unspecified) | 5.62% | 
O=C1NS(=O)(=O)c2ccccc21 | -0.725% | 
CNCCC(Oc1ccc(C(F)(F)F)cc1)c1ccccc1 (stereo unspecified) | -22.1% | 
NC(=O)N/N=C/c1ccc([N+](=O)[O-])o1 | -22.9% | 
Cc1cc(N)c2ccccc2[n+]1CCCCCCCCCC[n+]1c(C)cc(N)c2ccccc21 |  | 0.144 µM (active)
[Cl][In]([Cl])[Cl] | -12.7% | 
CCCCOc1cc(C(=O)OCCN(CC)CC)ccc1N | 0.952% [at 12.8 µM] | 
CN(C)CCN(Cc1ccccc1)c1ccccn1 | -17.9% | 
Cc1c(O)cccc1C(=O)N[C@@H](CSc1ccccc1)[C@H](O)CN1C[C@H]2CCCC[C@H]2C[C@H]1C(=O)NC(C)(C)C | -32.6% | 
CNCCCC1c2ccccc2C=Cc2ccccc21 | -14.4% [at 12.8 µM] | 

Each compound was assayed on CP215 in the same assay as above. Settings: P. falciparum in erythrocytes, SYBR Green DNA, 72 h; series mostly up to 28.7 µM; activity, negative = inhibition: at the top concentration.
Procedure, shortened: as §1

SMILES | activity, negative = inhibition | Potency
Cc1cc2c(cc1S(N)(=O)=O)S(=O)(=O)CCC2 | 9.84% [at 12.8 µM] | 
NC1CCN(c2cccc(Cl)n2)CC1 | -9.33% | 
CCOC(CN1CCN(CC(C)C(=O)c2ccccc2)CC1)c1ccccc1 (stereo unspecified) | -17.9% | 
C[C@]12C[C@H](O)[C@H]3[C@@H](CCC4=CC(=O)CC[C@@]43C)[C@@H]1CC[C@@H]2C(=O)CO | -6.07% | 
CCCc1c(OCCCCc2nn[nH]n2)ccc(C(C)=O)c1O | -21.3% | 
CCCCN1CCCC[C@H]1C(=O)Nc1c(C)cccc1C | -23% | 
COc1ccc2[nH]c(S(=O)Cc3ncc(C)c(OC)c3C)nc2n1 (stereo unspecified) | -14.8% | 
CN1CCCCC1CCN1c2ccccc2Sc2ccc(S(C)=O)cc21 (stereo unspecified) |  | 15.1 µM (active)
Nc1ccc(S(=O)(=O)Nc2ccc(Cl)nn2)cc1 | -1.79% [at 12.8 µM] | 
O=C1NS(=O)(=O)c2ccccc21 | 2.08% | 
CN(C)CCCN1c2ccccc2Sc2ccc(Cl)cc21 |  | 15.1 µM (active)
Cc1cc(N)c2ccccc2[n+]1CCCCCCCCCC[n+]1c(C)cc(N)c2ccccc21 |  | 0.809 µM (active)
CCCCOc1cc(C(=O)OCCN(CC)CC)ccc1N | 9.86% [at 12.8 µM] | 
CN(C)CCN(Cc1ccccc1)c1ccccn1 | -0.82% | 
